TDP1 cell noCPT = qHTS for Inhibitors of human tyrosyl-DNA phosphodiesterase 1 (TDP1): qHTS in cells in absence of CPT | DT40 Tdp1-/- hTDP1 cells, no CPT, ATP luminescence, 48 h | actives 15% (n = 420,000) | Potency, µM (top dose mostly 46.2 µM), hits mostly inhibitors; note: nearly all actives have a fitted effect of over 55% in size
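Luminescent ATP content (CellTiter-Glo) served as the growth readout. Knockout chicken DT40 cells expressing human TDP1 were exposed to compounds without camptothecin for a minimum 48 hr at 37 °C.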
IL-1B inflam inh = blocks inflammasome-driven IL-1 beta release | THP-1 LPS/ATP IL-1B secretion, AlphaLISA, 16 h; hits give low values | activity change, % at 57.5 µM | actives 4.7% (n = 360,000); in the data active = activity change below about -50%; inconclusive = mostly about -30% to -49%
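Secreted IL-1B measured by AlphaLISA bead assay after 16 h compound exposure of THP-1 cells; compounds (final up to 57.5 uM) added 1 h before LPS (250 ng/mL) and ATP (1.25 mM) stimulation; lower signal means less secretion.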
ALOX12 inh = inhibitors of human 12S-lipoxygenase ALOX12; actives 1.1% (n = 580,000); purified 12hLO, xylenol orange hydroperoxide absorbance; Potency, µM (doses to about 108 µM), usual class: inhibitors; P18054
Target sequence (P18054 whole entry, looked up): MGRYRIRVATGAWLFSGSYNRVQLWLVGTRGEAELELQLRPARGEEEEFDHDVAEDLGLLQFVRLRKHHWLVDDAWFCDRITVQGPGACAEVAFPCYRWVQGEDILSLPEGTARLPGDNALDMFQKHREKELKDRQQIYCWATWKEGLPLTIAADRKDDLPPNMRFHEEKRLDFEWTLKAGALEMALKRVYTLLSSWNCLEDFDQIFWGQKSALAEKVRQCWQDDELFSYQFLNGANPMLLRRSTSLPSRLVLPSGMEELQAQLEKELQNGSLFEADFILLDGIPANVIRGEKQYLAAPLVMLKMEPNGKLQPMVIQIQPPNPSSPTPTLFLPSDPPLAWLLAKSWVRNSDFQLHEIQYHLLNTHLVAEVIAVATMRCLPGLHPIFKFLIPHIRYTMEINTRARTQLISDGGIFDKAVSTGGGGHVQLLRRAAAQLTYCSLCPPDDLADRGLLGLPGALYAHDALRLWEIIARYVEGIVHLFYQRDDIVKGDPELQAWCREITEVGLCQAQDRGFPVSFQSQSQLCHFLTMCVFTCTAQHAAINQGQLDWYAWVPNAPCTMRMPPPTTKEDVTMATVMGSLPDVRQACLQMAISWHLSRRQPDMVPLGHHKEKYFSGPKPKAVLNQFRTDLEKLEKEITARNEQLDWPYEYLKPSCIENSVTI
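Purified human 12hLO (150 nM final) in 25 mM Hepes, 0.01% Triton X-100, pH 7.0 was preincubated 15 min at room temperature with compound. Then 40 uM arachidonic acid was added, 30 min. Hydroperoxide was read by Fe-XO absorbance ratio 573/405 nm.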
HT1080 IDH1KD tx = kills HT-1080 cells with IDH1 knockdown | HT-1080 IDH1 knockdown viability, ATP luminescence, 48 h | Potency, µM (doses to about 46.1 µM), usual class: cytotoxic | actives 2% (n = 360,000)
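% activity derives from luminescence (CellTiter-Glo), normalised to DMSO and no-cell wells. HT-1080-IDH1KD cells, 750/well, had 48 h compound exposure at 37 °C.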
DT40 TDP1 CPT = growth inhibition of DT40 Tdp1-/-;hTDP1 cells with camptothecin (screen for TDP1 inhibitors) | actives 12% (n = 420,000) | chicken DT40 Tdp1-/-;hTDP1 cells + 20 nM CPT, ATP luminescence, 48 h | Potency, µM (series often up to 46.2 µM), most hits filed as inhibitors | AID 686979; note: nearly all actives have a fitted effect of over 55% in size
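Cell growth measured by CellTiter-Glo luminescence after a minimum 48 h, 37 C compound exposure with 20 nM CPT in Tdp1-knockout DT40 cells stably expressing hTDP1, seeded 400/well; qHTS titration format.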
HT1080NT lethal = kills 2HG-producing HT-1080-NT fibrosarcoma cells. HT-1080-NT fibrosarcoma viability, CellTiter-Glo ATP luminescence, 48 h. Potency, µM (titrated, usually from 46.1 µM), usual class: cytotoxic. actives 1.6% (n = 360,000). AID 686970;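 note: NT is the 2HG producing partner of a matched IDH1 knockdown line; nearly all actives have a fitted effect of over 55% in size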
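Toxicity toward the 2HG-producing NT line was scored as %Activity, normalised to DMSO and no-cell wells, from CellTiter-Glo luminescence after 48 hours' treatment.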
Hits are given with their value; - = inactive; ? = inconclusive; . = no result given; ! = not confirmed by another sample; [ ] = dose if it differs, or a comment. This excerpt belongs to a sample that is enriched for hits. Unless noted, calls come from the whole dose curve; as a rule, active = well fitted curve in the direction sought with a large enough effect; inconclusive = small, poorly fitted or top-dose-only effect, or another doubt; inactive = no such curve, though single readings can be large; an effect the other way counts as inactive or inconclusive.

SMILES	TDP1 cell noCPT	IL-1B inflam inh	ALOX12 inh	HT1080 IDH1KD tx	DT40 TDP1 CPT	HT1080NT lethal
COC(=O)COc1ccc(-c2nnc(Nc3ccc(OC)cc3)c3ccccc23)cc1	.	.	-	.	.	.
COc1ccc(N2C(=O)C3C4C=CC(c5ccccc5)(C3C2=O)C2C(=O)N(c3ccc(OC)cc3)C(=O)C42)cc1 (stereo not drawn)	-	-	?	-	-	-
COc1ccc(-c2nnn(CC(=O)N(Cc3ccccc3Cl)C(C(=O)NCC3CCCO3)c3ccco3)n2)cc1 (stereo not drawn)	18.4µM	-	?	-	?	-
CCOC(=O)Cn1c(=N)n(Cc2ccc(C(C)(C)C)cc2)c2ccccc21	13µM	.	?	.	?	.
CC(C)(C)OC(=O)NCCCC[C@H](NC(=O)c1[nH]cnc1C(=O)Nc1ccc(Cl)cc1)C(=O)OC(C)(C)C	16.4µM	-58.4	.	?	?	?
Cc1nc(NCc2ccccn2)c2ccccc2n1	10µM	-	?	-	13µM	?
CN(C)C(=O)CSc1nnc(-c2cc(-c3cccs3)nc3ccccc23)o1	18µM	-60	-	-	-	-
CC(C)Sc1nc(N2CCOCC2)c2c(c1C#N)CCCC2	.	.	-	.	.	.
Cc1csc(N2CCCN(CC(=O)Nc3cc(C)on3)CC2)n1	.	.	-	.	.	.
O=C(Nc1ccc(-c2cn3ccsc3n2)cc1)C1CC1	?	-	?	-	?	-
CC1CC(C)CN(C(=O)COC(=O)CNS(=O)(=O)/C=C/c2ccccc2)C1 (stereo not drawn)	-	-	-	-	-	-
C=CCn1c(O)c(N=NC(=O)CNC(=O)c2ccco2)c2ccccc21	4.1µM	-	-	21µM	6.5µM	?
NC(N)=NC(N)=Nc1ccccc1Br	.	.	-	.	.	.
Cc1ccc(C(=O)CCC(=O)OCC(=O)c2ccc(Cl)c(Cl)c2)cc1	.	.	-	.	.	.
COc1ccc(-c2nnn(CC(=O)N(Cc3ccco3)C(C(=O)NCC3CCCO3)c3ccco3)n2)cc1 (stereo not drawn)	?	-	-	-	?	-
CCOc1cccc2sc(=NC(=O)c3ccc(S(=O)(=O)N4CCOCC4)cc3)n(C)c12	20.6µM!	-	-	-	14.6µM!	-
CC1CCC(NC(=O)c2ccc3c(Cl)c4c(nc3c2)CCCC4)CC1 (stereo not drawn)	.	.	-	.	.	.
O=C(Nc1ccc([C@@H](O)[C@H]2COCC(=O)N2Cc2ccccc2F)cc1)c1cccc(F)c1	.	.	-	.	.	.
O=C(CCCN1C(=O)/C(=C/c2cccc(Br)c2)SC1=S)Nc1ccccn1	?	?	-	-	?	-
O=C(CC1C(=O)NCCN1Cc1cccc(F)c1)NC1CCC1 (stereo not drawn)	-	-61.0	-	-	-	-
COc1nccnc1NC1CCN(S(=O)(=O)c2cnc[nH]2)CC1	.	.	-	.	.	.
Cc1ccc(/C(N)=N/OC(=O)c2cccs2)cc1	21µM	-	-	-	23µM	-
Cc1ccccc1S(=O)(=O)N1C[C@H]2CON(C)[C@H]2C[C@H]1c1cccc(-c2ccccc2)c1	23µM	-	-	-	?	-
C#CCNC(=O)c1ccccc1NC(=O)c1nc(Cl)ccc1Cl	.	.	-	.	.	.
Cc1cc(=O)oc2c(C)c(OCC(=O)N3CCN(c4cccc(Cl)c4)CC3)ccc12	23µM	-	?	-	21µM	-
SMILES	TDP1 cell noCPT	IL-1B inflam inh	ALOX12 inh	HT1080 IDH1KD tx	DT40 TDP1 CPT	HT1080NT lethal
Cc1ccc(Oc2ccccc2/C=N/O)cc1	21µM	-	-	-	12µM	-
COc1cccc(NC(=O)CCC(=O)Nc2ccc3nc(N4CCOCC4)cc(C)c3c2)c1	15µM	-	?	-	?	-
CSc1ccc(CN(C)C(=O)c2cc(S(=O)(=O)NCc3ccccc3)ccc2C)cc1	21µM	?	?	?	?	?
COc1ccc(/C=C/C(=O)c2ccc(Cl)cc2)c(OC)c1	18.4µM	-	-	-	-	-
CC(C)N1C(=O)CC(Nc2cccc3cccc(N)c23)C1=O (stereo not drawn)	21µM	-	-	-	23µM	-
CCOCc1c(C(=O)NC2=Nc3ccccc3NC(CC)=C2C(=O)OCC)oc2ccccc12	16µM	-	-	?	23µM	?
CC(=O)c1cccc(NC(=O)CC(C)c2ccccc2)c1 (stereo not drawn)	.	.	-	.	.	.
Cc1ccc(Nc2nnc(Cc3ccccc3)c(=O)[nH]2)cc1Cl	.	.	-	.	.	.
COC(=O)COc1ccc(C(=O)N[C@@H]2CN(C(=O)NC(C)C)CCC[C@H]2O)cc1	.	.	-	.	.	.
CC(NC(=O)CCc1ncc(-c2ccccc2)o1)c1ccc2c(c1)NC(=O)CO2 (stereo not drawn)	.	.	-	.	.	.
Cc1ccc(-n2nc(C)c3c(C)c(CCC(=O)NCC4CCCO4)c(=O)n(C)c32)cc1 (stereo not drawn)	23µM	-	-	-	?	-
NCC(=O)N1CCCC2(Cc3ccccc3CN2C(=O)Cc2cccc(Cl)c2)C1 (stereo not drawn)	.	.	-[6.33 µM]	.	.	.
CCCOc1ccc2nc(NC(=O)OC)[nH]c2c1	0.15µM	.	-	.	0.094µM	.
NS(=O)(=O)c1ccc(N=Nc2ccc(O)c3ncccc23)cc1	2.31µM	-	?	23.1µM	2.59µM	?
COc1cccc(NC(=O)Cc2nc(-c3ccccc3)sc2-c2ccc(C)cc2)c1	16µM	-	-	-	?	-
Cc1ccc2oc(-c3ccc(NC(=O)c4cccnc4)cc3)nc2c1	20.6µM	-	-	-	?	-
Cc1ccc(Cl)cc1NC(=O)C1CCN(c2nnc(C)c3c(C)n(-c4ccccc4)nc23)CC1	10µM	.	-	.	8.2µM	.
COc1cccc(-c2ccc3ncnc(NCc4ccccc4)c3c2)c1	20.6µM	.	-	.	?	.
CCOC(=O)c1c(C)oc2ccc(N(C(=O)c3ccncc3)S(=O)(=O)c3ccc(Br)cc3)cc12	.	.	-	.	.	.
N#Cc1ccc(CN2CCC3(CC2)CCN(S(=O)(=O)c2ccccc2)CC3)cc1	16.4µM	.	-	.	?	.
C[C@]12c3[nH]c4ccc(Cl)cc4c3CCN1C(=O)[C@@H](CC(=O)NCCC1=CCCCC1)C[C@@H]2C(=O)N1CCOCC1	16µM	-	-	-	12µM	-
CC(=O)OCCN(C)c1cc(SC(C)C)c2nonc2c1[N+](=O)[O-]	16µM	-68	-	?	13µM	?
Cc1ccccc1OCC(=O)NNC(=S)NC(=O)c1ccco1	10µM	-	-	8.9µM	22µM	?
CCN(c1ccccc1)S(=O)(=O)c1ccc(C(=O)NC2CC(C)(C)NC(C)(C)C2)cc1	.	.	-	.	.	.
CC(C)C(=O)N[C@H]1CCC2C3CC=C4C[C@@H](O)CC[C@]4(C)C3CC[C@@]21C (stereo partly drawn)	?	-	-	-	-	-
O=C(Nc1ccc(N2CCOCC2)cc1)c1ccc(Cl)c(S(=O)(=O)N2CCCC2)c1	20.6µM	-	-	?	?	-
COc1cc2c(cc1NC(=O)c1cncc(Br)c1)oc1ccccc12	-	-	-	?	-	?
